Screens (PubChem)
Compounds with a hit are over-represented: about 1.4% of the library has one in this group of screens.
Sa ugtP lethal = growth inhibition of S. aureus ugtP deletion strain | growth inhibition, % (no concentration beside the values) | S. aureus RN4220 ugtP deletion, OD600 growth, 16 h | 0.54% of 330,000 active; in the data active means growth inhibition above about 68%;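 further: plate controls were untreated wells for no effect and antibiotic for full effect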
Sa RN4220 lethal = S. aureus RN4220 growth inhibition. 0.33% of 330,000 active. OD600, 16 h. inhibition, % (concentration not given with the values). AID 1259311; in the data active means inhibition above about 85%;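 further: plate controls were untreated cells for no effect and reference antibiotic for full effect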
Mtb hypoxia inh = reduces hypoxia-regulated biosensor signal in M. tuberculosis | 0.1% of 300,000 active | M. tuberculosis hypoxia-regulated fluorescent reporter, fluorescence | fluorescence inhibition, % (no concentration beside the values); in the data active means fluorescence inhibition mostly above about 23%, no sharp cut-off; inactive means mostly below about 17%
PriA SSB inh = K. pneumoniae PriA-SSBct interaction inhibition; AlphaScreen SSBct-PriA binding, biotinylated peptide; inhibition, % at 33 µM; 0.6% of 430,000 active; AID 1272365; in the data active means inhibition mostly above about 37%, no sharp cut-off; inactive means mostly below about 20%;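 further: plate controls were negative control peptide for no effect and reference peptide for full effect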
CCHF vOTU inh = blocks the CCHF virus ovarian tumor domain protease; 0.55% of 370,000 active; inhibition, % at 11.5 µM; CCHFV vOTU protease, Pep-AMC fluorescence; in the data active means inhibition above about 30%; further: 0% = vehicle wells with enzyme and 100% = no enzyme wells
* hit, by the source's call; x = no result shown; ! = not confirmed by another sample.

SMILES | Sa ugtP lethal | Sa RN4220 lethal | Mtb hypoxia inh | PriA SSB inh | CCHF vOTU inh
O=C(C1CC1)N(Cc1ccco1)c1nc(-c2ccccc2)cs1 | 96* | -5 | -2 | -3 | 2
O=C(Nc1ccc(-c2ccc(N3CCCC3)nn2)cc1)c1cc(-c2ccc(F)cc2)n[nH]1 | x | x | x | -12 | x
CCC(CC)C(=O)Oc1c(Sc2ccccc2[N+](=O)[O-])c(C)nn1C(C)(C)C | 96* | -7 | -8 | 27 | 9
COc1ccc(C(=O)NCCS(=O)(=O)NCc2ccc(C)cc2)cc1 | 6 | 4 | -5 | -7 | -3
COc1ccc(Nc2nc(N3CCCC3)c3ccccc3n2)cc1 | -6 | -1 | x | 35* | 4
O=C(Nc1cccc(Cl)c1)NC1CC2CCC1C2 (centres undefined) | 2 | 3 | 32* | -19 | 9
CC(=O)N1CCN(c2cc3c(cc2F)c(=O)c(C(=O)O)cn3C2CC2)CC1 | 99* | 98* | x | -1 | -25
O=C(Nc1nc(-c2ccccn2)cs1)c1cc(S(=O)(=O)N2CCOCC2)ccc1Cl | x | x | x | 116* | x
Oc1ccc(CNc2ccccc2F)c2cccnc12 | -10 | 9 | 11 | -7 | 14
O=[N+]([O-])c1ccc(Sc2nnnn2-c2ccccc2)c(Cl)c1 | -9 | 9 | 4 | 45* | -5
COc1cc2c(cc1OC)CN(C(=O)c1c(C)nc3ccccn13)CC2 | x | x | x | -4 | x
Cc1ccc(C(=O)COC(=O)c2cccc(NC(=O)c3ccc([N+](=O)[O-])cc3[N+](=O)[O-])c2)cc1 | -14 | -3 | 41* | -9 | 5
O=C(NCc1c(-c2ccc(Cl)cc2)nc2n1CCS2)c1ccc(S(=O)(=O)N2CCCCCC2)cc1 | x | x | x | -9 | x
O=C(Cn1nc(-c2cccs2)ccc1=O)Nc1ccc(S(=O)(=O)Nc2nccs2)cc1 | x | x | x | -16 | x
CCN(CC)Cc1cc(Nc2c3ccccc3nc3c4ccccc4n(C)c23)cc(CN(CC)CC)c1O | x | x | x | 51* | 23
CCOC(=O)c1c(C)[nH]c(N=Nc2ccc(C)cc2C)c1C | 8 | 0 | x | -5 | 8
Cc1ccc(C(=O)Nc2ncc([N+](=O)[O-])s2)cc1 | 92* | 93* | 18 | -1 | 3
Cc1cc(C)c2sc(N(CCCN(C)C)C(=O)c3ccc(S(=O)(=O)N4CCCc5ccccc54)cc3)nc2c1 | x | x | x | 47*! | -1
Cc1ccccc1CS(=O)(=O)Cc1ccc(C(=O)NCc2ccc(F)c(Cl)c2)o1 | x | x | x | -9 | x
NNc1nc(Nc2ccccc2)nc(Nc2ccccc2)n1 | -22 | 10 | 3 | 49* | 1
Cc1cccc(C(=O)c2cnc3ccccc3c2-c2ccccc2)c1 | 88* | -1 | 18 | -15 | 9
O=C(Nc1ccccc1[N+](=O)[O-])C(=O)N1CCN(c2ccccc2F)CC1 | x | x | x | 36* | x
Cc1ccc(C)c(S(=O)(=O)Nc2ccc(O)c(C(=O)O)c2)c1 | 7 | 2 | -14 | -8 | -3
COc1ccc(N2CCCS2(=O)=O)cc1NC(=O)COc1ccccc1C | x | x | x | 1 | x
CCCCCc1c(-c2ccc(F)cc2F)ncn1CCc1ccccc1OC | x | x | x | x | 21
SMILES | Sa ugtP lethal | Sa RN4220 lethal | Mtb hypoxia inh | PriA SSB inh | CCHF vOTU inh
O=S(=O)(c1cccc2nonc12)N1CCN(c2ccccc2F)CC1 | -2 | 12 | 18 | -9 | -9
O=C(Nc1nnc(C2CCCO2)o1)c1cccc(Oc2ccccc2)c1 (centres undefined) | x | x | x | 74* | x
CC(C)Sc1nnc(SCC(=O)N(C)C2CCS(=O)(=O)C2)s1 (centres undefined) | 0 | 6 | 2 | -9 | -1
c1ccc2nc3ccccc3nc2c1 | 4 | 4 | x | -9 | -10
Cc1c(Cl)ccc2sc(N(CCCn3ccnc3)C(=O)c3ccco3)nc12 | x | x | x | 69* | x
Cc1nc2ccccn2c1C(=O)NCC1CCCN1c1nc2ccccc2o1 (centres undefined) | x | x | x | -6 | x
Cc1cc2cc(CNC(=O)c3ccc4c(c3)OCO4)ccc2n1C | -4 | 6 | 1 | 39*! | 0
CCCN1CCCc2cc(CCNC(=O)CCc3ccccc3)ccc21 | x | x | x | 62 | x
O=[N+]([O-])c1ccc(N2CCNCC2)cc1N1CCCC1 | x | x | x | 62* | x
Cn1c(N=Cc2cccs2)nc2ccccc21 | 6 | 1 | 8 | -3 | x
Cc1cc2cc(CNC(=O)NC3CCCCC3)ccc2[nH]1 | -4 | 4 | -3 | 53* | -18
COc1ccc(S(=O)(=O)Nc2cccc(C(=O)Nc3nnc(C4=COCCO4)o3)c2)cc1 | x | x | x | 56* | x
CC(=O)c1ccc2c(c1)C1C=CCC1C(c1ccncc1)N2 (centres undefined) | -2 | 13 | 11 | 10 | 17
Cc1ccc(NC(=O)C(=O)NCCC(CCO)c2ccccc2)cc1Cl (centres undefined) | x | x | x | -15 | x
COc1ccc(CCC(=O)NCCn2ccnc2C2CC2)cc1 | x | x | x | 7 | x
O=C(NCc1nc(-c2ccc(C(F)(F)F)cc2)no1)Nc1ccc(F)cc1F | -6 | -2 | 8 | -10 | -5
O=C(Nc1ccc([N+](=O)[O-])cc1)Nc1nc(-c2ccc(Cl)s2)cs1 | 97* | 97* | 3 | -3 | -10
O=C(O)c1ccc(S(=O)(=O)N=C2C=C(Nc3ccccc3F)C(=O)c3ccccc32)cc1 | x | x | x | 53 | x
O=C(c1cc2cc(F)ccc2s1)N1C2CCC1CC(S(=O)(=O)c1ccccc1)C2 (centres undefined) | x | x | x | 77* | x
O=C(Nc1ccccc1[N+](=O)[O-])C(=O)N1CCN(Cc2ccc3c(c2)OCO3)CC1 | x | x | x | 50* | x
CCc1ccc(C(C)=NNC(=O)c2ccc(-n3cnnn3)cc2)cc1 | 1 | 5 | 19* | -4 | x
CCOc1cccc2sc(N(CCCN(C)C)C(C)=O)nc12 | x | x | x | 0 | x
O=C(Oc1ccc(OC(=O)c2ccncc2)cc1)c1ccncc1 | -8 | 0 | 37* | 0 | 14
CC(NC(=S)Nc1ccc(OC(F)F)c(Cl)c1)C(C)(C)C (centres undefined) | 30 | 10 | 28* | -17 | 6
CCSc1nnc(NC(=O)CSc2nc3c(c(=O)n2-c2cccc(OC)c2)SCC3)s1 | x | x | x | -13 | x
Cc1c(C(=O)N2CCN(Cc3ccc4c(c3)OCO4)CC2)cccc1[N+](=O)[O-] | 7 | 3 | 10 | -5 | -9
N#CC(c1ccccc1)c1ccc2c(C(F)(F)F)cc(C(F)(F)F)nc2n1 (centres undefined) | 12 | 7 | 20 | 77* | -1
